We go through 40 molecules from PubChem BioAssay (Tox21).

Unmarked numbers belong to inactive results. Inconclusive results are not listed. A call without a number means that no potency is given here. Activity calls are given as the source filed them. Calls come from the whole dose curve.

Sequence of Acetylcholinesterase (Homo sapiens) (P22303 whole entry, looked up): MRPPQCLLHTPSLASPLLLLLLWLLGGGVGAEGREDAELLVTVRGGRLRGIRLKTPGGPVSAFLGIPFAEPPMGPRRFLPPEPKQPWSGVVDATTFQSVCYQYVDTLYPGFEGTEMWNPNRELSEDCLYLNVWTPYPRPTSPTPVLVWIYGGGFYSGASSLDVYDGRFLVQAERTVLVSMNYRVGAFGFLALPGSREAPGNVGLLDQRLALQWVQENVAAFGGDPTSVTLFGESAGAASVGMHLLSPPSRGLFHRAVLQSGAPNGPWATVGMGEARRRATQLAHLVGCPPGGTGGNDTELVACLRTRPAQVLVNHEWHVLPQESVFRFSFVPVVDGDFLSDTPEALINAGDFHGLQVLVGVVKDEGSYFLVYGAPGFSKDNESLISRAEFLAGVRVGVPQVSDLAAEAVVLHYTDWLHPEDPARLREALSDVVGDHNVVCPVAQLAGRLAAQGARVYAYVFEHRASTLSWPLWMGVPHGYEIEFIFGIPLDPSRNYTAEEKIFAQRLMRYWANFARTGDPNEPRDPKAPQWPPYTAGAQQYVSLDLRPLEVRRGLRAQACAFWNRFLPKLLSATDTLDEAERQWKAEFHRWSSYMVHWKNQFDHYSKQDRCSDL

One test concerns the target Acetylcholinesterase (Homo sapiens) (UniProt P22303). As to the kind of experiment: Acetylcholinesterase (AChE) small molecule antagonists: fluorescence cell-based qHTS assay (AID 1347398). Note: nearly all actives have a fitted effect of over 50% in size. To be noted: SH-SY5Y cells; Potency: AChE activity; outcome: AChE activity; series mostly up to 115 µM. A digest of the protocol:
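Cellular AChE activity read as thiocholine from acetylthiocholine hydrolysis, detected by Thiolite Green fluorescence at 490/520 nm after 40 min at room temperature. Compounds were pre-incubated 30 min at 37 C on adherent SH-SY5Y cells.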
Take `CO[Si](OC)(c1ccccc1)c1ccccc1`: the Potency result was “inactive”.
Turning to `CC1(C)CCC(C)(C)c2cc(C(=O)Nc3ccc(C(=O)O)cc3)ccc21`, the Potency result is “inactive”.
Same read-out and setting: next, `CC(=O)Oc1ccc(C(C)=O)cc1`: “inactive”.
`Cc1ccccc1N1C(=O)c2cc(S(N)(=O)=O)c(Cl)cc2NC1C` (stereo not given): the Potency entry is “inactive”.
Take `CO[Si](CCCS)(OC)OC`: the Potency result was “inactive”.
Same read-out and setting: next, `[O-][n+]1ccc(Cl)cc1`: “inactive”; `C=CC(C)(CCC=C(C)C)OC=O` (stereo not given): “inactive”; `C/C=C/C=C/COC(=O)C(C)C`: “inactive”.
On the same count and under the same terms, next, `CCCC(c1cc(C(C)(C)C)c(O)cc1C)c1cc(C(C)(C)C)c(O)cc1C`: “inactive”.
With `C[C@H](O)C(=O)Nc1c(I)c(C(=O)NC(CO)CO)c(I)c(C(=O)NC(CO)CO)c1I`, the Potency result was “inactive”.
As to `Cc1ccc(Nc2ccc(O)c3c2C(=O)c2ccccc2C3=O)cc1`, the Potency result was “inactive”.
Same read-out and setting: next, `CC(=O)N(CC(=O)N(C)C)c1ccccc1`: “inactive”.
`CC(C)SCc1ccco1`: the Potency result is “inactive”.
`CC1=NS(=O)(=O)c2cc(Cl)ccc2N1`: the Potency entry was “inactive”.
Consider `COc1ccc(CCC(=O)c2c(O)cc(O[C@@H]3O[C@H](CO)[C@@H](O)[C@H](O)[C@H]3O[C@@H]3O[C@@H](C)[C@H](O)[C@@H](O)[C@H]3O)cc2O)cc1O`, for which the Potency entry was “inactive”.
Consider `CC(=O)c1ccc2c(c1)Cc1ccccc1-2`, for which the Potency result is “inactive”.
For `CCCN(CCC)C(=O)C(CCC(=O)O)NC(=O)c1ccccc1` (stereo not given), the Potency result was “inactive”.
Regarding `N[C@@H](CSCCCO)C(=O)O`, the activity change, negative = inhibition was 1.96% [at 23.8 µM].
In the case of `Cc1nc(-c2ccccn2)ncc1C(=O)Nn1cc(C)c2cc(F)ccc21`, the Potency entry is “inactive”.
Regarding `CCCCCCOc1ccc(N)cc1`, the Potency result was “inactive”.
Same read-out and setting: next, `O=C(Nc1ccc([N+](=O)[O-])cc1)Nc1ccc([N+](=O)[O-])cc1`: “inactive”.
On to `O=CN1CCOCC1`, for which the Potency entry is “inactive”.
The same measure, in the same setting: next, `C=C1CC[C@H]2O[C@]2(C)CC[C@@H]2[C@@H]1CC2(C)C`: “inactive”; `C=CCOc1nc(OCC=C)nc(OCC=C)n1`: “inactive”.
On the same count and under the same terms, next, `CCCCCCCCCCCC(=O)OCC`: “inactive”; `CCN(CC)CCNC(C(=O)OCCC(C)C)c1ccccc1` (stereo not given): “inactive”; `CC(C)(C)OC(=O)c1ccc(O)cc1`: “inactive”.
Same read-out and setting: next, `CC(=O)OCC(C)OC(C)=O` (stereo not given): “inactive”.
As to `O=CC=C(c1ccccc1)c1ccccc1`, the Potency entry was “inactive”.
On the same count and under the same terms, next, `O=C(O)c1cccc(C(F)(F)F)c1`: “inactive”; `CCOc1ccc(NS(=O)(=O)c2ccc(N)cc2)nn1`: “inactive”; `CC1CCc2c(N3CCC(O)CC3)c(F)cc3c(=O)c(C(=O)O)cn1c23` (stereo not given): “inactive”.
On to `CCC[C@@H]1C[C@@H](C(=O)N[C@@H]([C@H]2O[C@H](SC)[C@H](O)[C@@H](O)[C@H]2O)[C@@H](C)O)N(C)C1`, for which the Potency entry is “inactive”.
With `CO[Si](CCCNc1ccccc1)(OC)OC`, the Potency entry was “inactive”.
The same measure, in the same setting: next, `C1OCOCO1`: “inactive”.
On the same count and under the same terms, next, `COc1nc(C)nc(Cl)c1NC1=NCCN1`: “inactive”.
As for `CC(C)[N+](C)(C)CC(O)COc1cccc2ccccc12` (stereo not given), the Potency entry was “inactive”.
As to `O=C(OCc1ccccc1)C(=O)OCc1ccccc1`, the Potency result is “inactive”.
Take `CC[C@@]1(O)C(=O)OCc2c1cc1n(c2=O)Cc2c-1nc1ccccc1c2/C=N/OC(C)(C)C`: the Potency entry was “inactive”.
As to `CCOC(=O)c1ccc(N(C)C)cc1`, the Potency entry is “inactive”.

A further test shares this target. Description: Acetylcholinesterase (AChE) small molecule antagonists: enzyme-based qHTS assay with human liver microsomes (AID 1347399). Note: nearly all actives have a fitted effect of over 60% in size. To be noted: Potency: qHTS inhibition; outcome: qHTS inhibition; series mostly up to 115 µM. A digest of the protocol:
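Recombinant human AChE (50 mU/mL in the enzyme mix) and human liver microsomes (0.25 mg/mL final) were preincubated with compound and NADPH (0.25 mg/mL final) for 30 min at 37 C. Acetylthiocholine/DTNB was then added; thiocholine was read colorimetrically after 10 min at room temperature.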
Regarding `Cc1ccccc1N1C(=O)c2cc(S(N)(=O)=O)c(Cl)cc2NC1C` (stereo not given), the Potency entry is “inactive”.
On the same count and under the same terms, next, `CCCC(c1cc(C(C)(C)C)c(O)cc1C)c1cc(C(C)(C)C)c(O)cc1C`: “inactive”; `C[C@H](O)C(=O)Nc1c(I)c(C(=O)NC(CO)CO)c(I)c(C(=O)NC(CO)CO)c1I`: “inactive”.
Regarding `CC(C)SCc1ccco1`, the Potency entry was “inactive”.
The same measure, in the same setting: next, `CC(=O)c1ccc2c(c1)Cc1ccccc1-2`: “inactive”.
For `N[C@@H](CSCCCO)C(=O)O`, the activity change, negative = inhibition is -0.67% [at 23.6 µM].
As for `O=CN1CCOCC1`, the Potency result was “inactive”.
Consider `CC(C)(C)OC(=O)c1ccc(O)cc1`, for which the Potency result was “inactive”.
In the case of `CCOc1ccc(NS(=O)(=O)c2ccc(N)cc2)nn1`, the Potency entry was “inactive”.
On the same count and under the same terms, next, `O=C(OCc1ccccc1)C(=O)OCc1ccccc1`: “inactive”.
